Rows were chosen to be rich in hits. Some 2.3% of all compounds tested hit in one or more screens of this group.
UBC13 inh = blocks human UBC13 polyubiquitin chain formation | inhibition, % at 20 µM | TR-FRET | hit rate 0.47% among 330,000 | AID 485273; in the data active means inhibition above about 45%, passing the limit was not always enough
Target sequence (P61088 whole entry, looked up): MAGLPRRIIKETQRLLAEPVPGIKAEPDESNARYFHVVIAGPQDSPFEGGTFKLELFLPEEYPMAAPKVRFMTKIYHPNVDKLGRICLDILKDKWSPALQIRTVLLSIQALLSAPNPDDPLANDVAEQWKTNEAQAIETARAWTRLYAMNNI
MEKK3 PB1 HTS = MEKK3-MEK5 PB1 interaction, increase or decrease. bead-based flow cytometry, Alexa488-MEK5 binding to MEKK3; actives lie on both sides; 0 = blocked by unlabeled MEK5, 100 = vehicle. binding response (% of control), % at 10 µM. hit rate 1.4% among 290,000;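 active means binding response more than 3 SD above or below the average of its plate-row segment, actives on both sides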;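 further: Alexa488 bead fluorescence after subtracting the streptavidin-only scavenger bead signal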
MEKK2mut PB1 HTS = signal of MEK5 binding to mutant human MEKK2 PB1 domain. bead flow cytometry, Alexa488-MEK5 binding to MEKK2 mutant. percent response, % at 10 µM. hit rate 0.35% among 290,000. AID 1530; in the data active means percent response above about 24%, passing the limit was not always enough
MEKK2 WT-MEK5 = raises or lowers MEK5 binding to wildtype human MEKK2 PB1 domain | bead flow cytometry, Alexa488-MEK5 binding to MEKK2 WT; actives lie on both sides | binding response (% of control), % at 10 µM | hit rate 1.1% among 290,000; in the data active means binding response below about 67% or above about 130%
MEKK2wt confirm = raises or lowers MEK5 binding to wildtype human MEKK2, retest; shares compounds with MEKK3 PB1 HTS; bead flow cytometry, Alexa488-MEK5 binding to MEKK2 WT; actives lie on both sides; binding response (% of control), % at 10 µM; hit rate 2.4% among 5,900; AID 1892; in the data active means binding response below about 16% or above about 210%; inactive means in between
MEKK2mut-MEK5 = signal of MEK5 binding to mutant human MEKK2, retest; shares compounds with MEKK3 PB1 HTS; AID 1893; percent response, % at 10 µM; bead flow cytometry, Alexa488-MEK5 binding to MEKK2 mutant; hit rate 2% among 5,900; in the data active means percent response mostly above about 71%, no sharp cut-off; inactive means mostly below about 38%;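 further: higher means compound restores mutant binding toward wildtype level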
MEKK3-MEK5 inh = confirmation of inhibitors of MEK5 binding to human MEKK3; binding response (% of control), % at 10 µM; hit rate 1.8% among 5,900; bead flow cytometry, Alexa488-MEK5 binding to MEKK3; active compounds read low; shares compounds with MEKK3 PB1 HTS;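 active means binding response below 72% of control, or above a set upper limit, though filed actives all read lower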;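 further: 100% = DMSO only wells and 0% = binding blocked by excess unlabeled MEK5; lower values mean stronger disruption of MEK5 binding to MEKK3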
Active calls of the source: *; [ ] = another dose, or the depositor's remark.

Screening CCCCN(C)C(=O)C1CCN(Cc2cccc(OCc3ccccc3)c2)CC1 returned UBC13 inh -0.5, MEKK3 PB1 HTS 104.0, MEKK2mut PB1 HTS 15.0 and MEKK2 WT-MEK5 107.0.
`CCCC(=O)OC1CCS(=O)(=O)c2sccc21` (configuration not stated) gave UBC13 inh 10.6, MEKK3 PB1 HTS 103.0, MEKK2mut PB1 HTS 2.0 and MEKK2 WT-MEK5 100.0.
Screening COc1cc(O)c(C(CC(=O)N2CCN(c3ccccc3)CC2)c2ccc3c(c2)OCO3)c(OC)c1 (configuration not stated) returned UBC13 inh 6.5, MEKK3 PB1 HTS 130.0*, MEKK2mut PB1 HTS 0.0, MEKK2 WT-MEK5 153.0*, MEKK2wt confirm 100.0, MEKK2mut-MEK5 -7.0 and MEKK3-MEK5 inh 104.0.
For CCOC(=O)c1ccc(S(=O)(=O)NNC(=O)c2cccc(N(C)C)c2)cc1 the results were UBC13 inh -1.4, MEKK3 PB1 HTS 3.0*[inhibitor], MEKK2mut PB1 HTS 4.0, MEKK2 WT-MEK5 3.0*[inhibitor], MEKK2wt confirm 98.0, MEKK2mut-MEK5 -3.0 and MEKK3-MEK5 inh 100.0.
For COc1ccc(C2c3ccc4ccccc4c3Oc3ncn(CCN4CCOCC4)c(=N)c32)cc1OC (configuration not stated) the results were UBC13 inh -2.1, MEKK3 PB1 HTS 98.0, MEKK2mut PB1 HTS 15.0 and MEKK2 WT-MEK5 115.0.
COc1cc2c(cc1OC)CC(=O)NC=C2 was read as UBC13 inh 6.6, MEKK3 PB1 HTS 95.0, MEKK2mut PB1 HTS -10.0 and MEKK2 WT-MEK5 87.0.
`Cn1c(CS(=O)Cc2c(Cl)cccc2Cl)nnc1SCc1ccc(Cl)cc1` (configuration not stated) gave UBC13 inh 9.7, MEKK3 PB1 HTS 34.0*[inhibitor], MEKK2mut PB1 HTS -26.0, MEKK2 WT-MEK5 50.0, MEKK2wt confirm 105.0, MEKK2mut-MEK5 3.0 and MEKK3-MEK5 inh 105.0.
C(=C\c1ccco1)/C1=NN(c2ccccc2)C(c2ccco2)C1 (configuration not stated) was read as UBC13 inh 3.4, MEKK3 PB1 HTS 129.0*, MEKK2mut PB1 HTS 2.0, MEKK2 WT-MEK5 78.0, MEKK2wt confirm 98.0, MEKK2mut-MEK5 -3.0 and MEKK3-MEK5 inh 102.0.
`CCN1CCN(Cc2ccc(NC(=O)c3ccc(C)c(NC(=O)c4cccc(-c5cn[nH]c(=O)c5)c4)c3)cc2C(F)(F)F)CC1` gave UBC13 inh 42.7, MEKK3 PB1 HTS 108.0, MEKK2mut PB1 HTS 29.0*, MEKK2 WT-MEK5 169.0*, MEKK2wt confirm 143.0, MEKK2mut-MEK5 20.0 and MEKK3-MEK5 inh 99.0.
`COc1ccc(-c2ccc(SCC(=O)N3c4ccccc4CC3C)nn2)cc1OC` (configuration not stated) gave UBC13 inh -7.3, MEKK3 PB1 HTS 122.0*, MEKK2mut PB1 HTS 9.0, MEKK2 WT-MEK5 117.0, MEKK2wt confirm 107.0, MEKK2mut-MEK5 2.0 and MEKK3-MEK5 inh 100.0.
Screening O=C(O)c1cccc(N2C(=O)c3cccc(Oc4ccc(Cl)cc4)c3C2=O)c1 returned UBC13 inh -30.7, MEKK3 PB1 HTS 131.0*, MEKK2mut PB1 HTS -1.0, MEKK2 WT-MEK5 101.0, MEKK2wt confirm 93.0, MEKK2mut-MEK5 -6.0 and MEKK3-MEK5 inh 96.0.
For O=C(/C=C/c1ccc(Br)cc1)c1ccc(NC2=NCCCS2)cc1 the results were UBC13 inh 18.6, MEKK3 PB1 HTS 102.0, MEKK2mut PB1 HTS 0.0 and MEKK2 WT-MEK5 126.0.
Screening Clc1ccc(CNCCCSc2ncccn2)cc1 returned UBC13 inh 5.3, MEKK3 PB1 HTS 103.0, MEKK2mut PB1 HTS 8.0 and MEKK2 WT-MEK5 108.0.
Screening COCCNC(=O)c1ccc(CS(=O)(=O)c2ccccc2OC)o1 returned UBC13 inh -1.9, MEKK3 PB1 HTS 107.0, MEKK2mut PB1 HTS 2.0 and MEKK2 WT-MEK5 106.0.

High-throughput results deposited in PubChem BioAssay by several laboratories.
